Source: PubChem
Rows were chosen to be rich in hits. Some 11% of all compounds tested hit in one or more screens of this group.
HCV inhibitor: qHTS Assay for Inhibitors of Hepatitis C Virus (HCV); 340,000 tested, 3.4% active; Huh7.5.1 HCVcc-Cre infection, luciferase reporter, 44 h; Potency, µM (doses to about 41.8 µM), for the others: top-dose activity change, negative = inhibition, actives largely listed as inhibitors
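Infectious HCVcc-Cre (~0.5 moi) was added to cells just after compound, with cells seeded 4 h earlier at 1,000 per well. Luciferase activity after 44 h culture reported infection; substrate was incubated 15 min at room temperature before reading.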
AMA1 RON2 block: qHTS for Inhibitors of AMA1-RON; Towards Development of Antimalarial Drug Lead: Primary Screen. AID 720542, 2013. AlphaScreen AMA1-biotinylated RON2 peptide binding. Plasmodium falciparum AMA1 (3D7) - RON2 peptide interaction. Potency, µM (doses to about 58.2 µM), inactives show at the top dose activity change, negative = inhibition, usual class: inhibitors. 360,000 tested, 0.2% active;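 also: 0% = vehicle wells and -100% = peptide control; nearly all actives have a fitted effect of over 45% in size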
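AMA1 (3D7) with his tag at 25 nM final met compounds first, then biotinylated RON2 peptide at 25 nM; detection used donor plus acceptor beads, 10 µg/mL apiece, read by AlphaScreen after 30 min at room temperature.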
Pf growth 48h: Primary qHTS for delayed death inhibitors of the malarial parasite plastid, 48 hour incubation; P. falciparum luciferase growth in erythrocytes, 48 h; Potency, µM (top dose mostly 28.7 µM), without a hit: at the highest dose activity change, negative = inhibition, actives largely listed as inhibitors; 310,000 tested, 5.9% active; AID 504832, 2011
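Luminescence readout; reporter = integrated firefly luciferase in P. falciparum. RBC culture at 2% hematocrit, 0.1% parasitemia final, 37 C/5% CO2; decreased signal taken as growth inhibition.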
Pf growth 96h: Primary qHTS for delayed death inhibitors of the malarial parasite plastid, 96 hour incubation; 320,000 tested, 6.9% active; P. falciparum luciferase reporter growth, 96 h; Potency, µM (top dose mostly 28.7 µM), for inactives: at the highest dose activity change, negative = inhibition, usual class: inhibitors
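Erythrocytes infected with luciferase-expressing P. falciparum were dispensed at 2% hematocrit and 0.05% parasitemia (final), then incubated with compounds 96 hours at 37 C in 5% CO2. Luminescence after detection reagent addition reported growth.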
* marks the source's active call; other numbers are inactive results; ? = inconclusive; · = no result shown; [ ] = remark or other dose. Calls follow the shape of the dose curve; as a rule, active = well fitted curve in the direction sought with a large enough effect; inconclusive = small, poorly fitted or top-dose-only effect, or another doubt; inactive = no such curve, though single readings can be large; an effect the other way counts as inactive or inconclusive. Unless noted, % is scaled to controls: 0 for no effect and ±100 for the full control effect; potency is read from the fitted curve at half-maximal effect.

SMILES	HCV inhibitor	AMA1 RON2 block	Pf growth 48h	Pf growth 96h
CC1(C)OC(=O)C(=Cc2ccc(-c3ccc(Cl)c(C(=O)O)c3)o2)C(=O)O1	8%	3%	15µM*	?
O=C(COc1ccc(C(=O)c2ccccc2)cc1)Nc1cccnc1	6.3µM*	-15%	-6%	?
COc1ccc(C2=NN(C(=O)CSc3cn(C)c4ccccc34)C(c3ccc(OC)cc3)C2)cc1 (stereo not given)	?	-20%	?	?
CC1Cc2ccccc2N1Cc1cc(=O)c(OCC(=O)Nc2ccccc2)co1 (stereo not given)	?	-1%	9.3µM*	10µM*
CCN(CC)S(=O)(=O)c1ccc2[nH]cc(C(=O)NCCC3=CCCCC3)c(=O)c2c1	11µM*	-1%	8.3µM*	-29%
O=C(Nc1ccc(S(=O)(=O)NC2=NCCCCC2)cc1)c1cccc(S(=O)(=O)N2CCOCC2)c1	-8%	1%	·	·
CNC(=O)C(=O)Nc1cc2c3c(c1)C(C)C(=O)N3CCC2 (stereo not given)	-1%	30%	10%	-30%
CCOc1ccc(C(=O)Nc2ccc3[nH]ncc3c2)cc1	-21%	19%	183%	12µM*
CC(=O)N1c2ccc(S(=O)(=O)NCCC(=O)N(C)Cc3ccccc3)cc2CC1C (stereo not given)	14%	-2%	1%	7.4µM*
O=C1NCCCc2nonc21	-1%	0%	9%	55%
COc1cccc(-n2nc(-c3ccnn3-c3ccccc3)c(=O)n(C)c2=O)c1	?	32%	·	12µM*
Cc1cc(Br)ccc1NC(=O)CNC(=O)CSc1ncccn1	31%	-22%	-15%	?
Cc1ccc(N2C(=O)C3CCCN3C2=S)c(C)c1 (stereo not given)	4%	-12%	?	?
Cc1ccc(-c2ccc(C(=O)O)[nH]2)cc1	17%	-7%	30%	6.6µM*
CCc1nc(SCc2ccc(OCC(C)C)cc2)n[nH]1	?	16%	45%	10µM*
Cc1cc(OC(C)C(=O)NCc2ccccn2)c2c(C)c(C)c(=O)oc2c1 (stereo not given)	-19%	-1%	?	?
COc1ccccc1CNCC(O)(c1ccc(F)cc1)c1ccc(F)cc1	?	4%	3.7µM*	4.7µM*
NC1=NC(=O)/C(=C\c2cc([N+](=O)[O-])ccc2Cl)S1	0%	1%	11%	1%
Cc1cc(C)c(NS(=O)(=O)c2cccc3cccnc23)c(C)c1	11%	-24%	?	-22%
O=C(COC(=O)c1ccc([N+](=O)[O-])o1)Nc1nc2ccccc2s1	10µM*	-8%	-24%	-2%
O=C(O)CN(C1CCCCC1)S(=O)(=O)c1ccc(F)cc1	13%	6%	5%	12%
CC(=O)Nc1ccc(Nc2nc(C)c([N+](=O)[O-])c(Nc3ccc(NC(C)=O)cc3)n2)cc1	?	13%[2.32 µM]	-26%	2.1µM*
CCCn1c(=O)c2sccc2n2c(CCCC(=O)NC3CCN(Cc4ccccc4)CC3)nnc12	10%	3%	15%	?
Cc1nc(SCC(=O)Nc2c(C)n(C)n(-c3ccccc3)c2=O)c2cnn(-c3ccccc3)c2n1	25µM*	-8%	·	·
COc1ccc(NC(=O)C(CC(C)C)NC(=O)C2CCCCC2)c(OC)c1 (stereo not given)	-6%	1%	18%	?
SMILES	HCV inhibitor	AMA1 RON2 block	Pf growth 48h	Pf growth 96h
COc1cc([C@@H]2Oc3cc(C4Oc5cc(O)cc(O)c5C(=O)[C@H]4O)ccc3O[C@H]2CO)ccc1O (stereo not given in full)	?	35%	10µM*	13µM*
O=C(NCC1CCCO1)c1cc2ccccc2nc1Cl (stereo not given)	16%	-3%	94%	102%
Cc1ccc(NC(=O)CNc2ccc(Cl)c(Cl)c2)cc1S(=O)(=O)N(C)C	6.3µM*	3%	-4%	?
Cn1ncc2c(=O)[nH]nnc21	29%	13%	·	·
CCc1ccc(OCC(=O)Nc2ccc(N3CCN(S(C)(=O)=O)CC3)cc2)cc1	23%	-17%	?	?
c1ccc(Cn2c3ccccc3c3nnc(SCCN4CCCCC4)nc32)cc1	-21%	-1%	9.3µM*	?
COc1ccc(N2CC(C(=O)Nc3nnc(SCCC4OCCO4)s3)CC2=O)cc1 (stereo not given)	5%	17%	?	13µM*
CCCCN(CCCC)CCCNC(=O)Cn1cc2c(n1)-c1c(oc(C(=O)N3CCCC3)c1C)CC2	-5%	4%	12µM*	?
CCCCNC(=O)c1onc(CS(=O)(=O)c2ccccn2)c1C(=O)NCCCC	0%	1%	?	15µM*
CC(=O)c1cccc(NCC(=O)Nc2cc(S(=O)(=O)N3CCCCC3)ccc2C)c1	11µM*	-13%	?	10µM*
CC(C)NC(=O)c1ccc(CSCc2ccccc2Cl)o1	?	-6%	1.5µM*	4.7µM*
CCn1cc(C(=O)O)c(=O)c2cc(F)c(N3CCN(C(=S)NC(=O)c4cccc(F)c4)CC3)cc21	15%	96%	10µM*	?
CC(NC(=O)C(=O)N1CCCCC1)C(c1cccs1)N1CCN(c2ccccc2)CC1 (stereo not given)	3%	7%	?	?
COCCN(C(=O)COC(=O)c1ccc(Cl)s1)c1c(N)n(Cc2ccccc2)c(=O)[nH]c1=O	19%	-9%	0%	41%
S=C(Nc1ccccc1)Nc1ccc(OCc2ccc(Cl)cc2Cl)cc1	?	47%	5.9µM*	?
CCN(CC(=O)Nc1ccc(NC(C)=O)cc1)C(=O)c1oc2c(ccc3ccccc32)c1C	-21%	3%	?	12µM*
COC(=O)C1=C(CCc2ccccc2)NC(=O)NC1c1ccc(Br)cc1 (stereo not given)	?	0%	14%	13µM*
Fc1ccc(Cn2nnnc2CN2CCC(n3nnc4cc(C(F)(F)F)ccc43)CC2)cc1	?	-6%	?	?
COC(=O)C(C)n1cnc2c(nnn2-c2ccc(OC)cc2)c1=O (stereo not given)	14%	0%	14%	4.1µM*
CC(C)Oc1ccc(C(=O)N2CCCc3ccccc32)cc1	-4%	0%	?	4%
Cc1ccc(C2=NN(S(C)(=O)=O)C(c3cccs3)C2)cc1 (stereo not given)	-9%	0%	294%	211%
Cc1noc(/C=C/c2ccco2)c1S(=O)(=O)N1CCC(C(=O)NCc2ccco2)CC1	?	-8%	13µM*	·
COc1ccc2c(c1)c1nnc(SCC(=O)N3CCCCC3C)nc1n2C (stereo not given)	-16%	8%	0%	8.3µM*
CC(C)n1nc(C(=O)Nc2cccc(S(=O)(=O)N3CCOCC3)c2)c2ccccc2c1=O	?	-2%	?	10µM*
COc1ccc(OCCC(=O)OCC(=O)NCc2ccccc2OC)cc1	4%	15%	-18%	4%
CCNC(=O)C1(C)CCCN(Cc2cccc(Oc3ccccc3)c2)C1 (stereo not given)	·	5%	·	·
CCN(C(=O)Cn1ccc(C(F)(F)F)n1)c1c(N)n(Cc2ccccc2)c(=O)[nH]c1=O	14%	3%	-6%	-22%
COc1ccc2c3c(cccc13)N(C)N=C2C	?	-14%	10µM*	0%
N/C(=N\OC(=O)c1cnn(-c2ccccc2)c1C(F)(F)F)c1ccc(C(F)(F)F)cc1	-22%	-3%	27%	46%
S=C(Nc1cccc(Cl)c1)N1CCN(Cc2ccccc2)CC1	7%	-2%	21%	-27%
